{"source": "PubChem BioAssay AID2129", "about": "(The Scripps Research Institute Molecular Screening Center, 2009)", "note": "The whole screen tested about 320,000 compounds, of which about 2,200 (0.69%) were called active. The list comes from a sample in which actives are over-represented; it also holds similar structures and randomly drawn compounds. Unmarked numbers belong to inactive results.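 Rule for the calls: active = inhibition above the mean of all tested compounds plus 3 SD, cutoff set per campaign (cut at about 30% in these data); inactive = the rest.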", "data": [{"molecular_target": "Bcl-2-like protein 1 (Homo sapiens) (UniProt Q07817)", "sequence (Q07817 whole entry, looked up)": "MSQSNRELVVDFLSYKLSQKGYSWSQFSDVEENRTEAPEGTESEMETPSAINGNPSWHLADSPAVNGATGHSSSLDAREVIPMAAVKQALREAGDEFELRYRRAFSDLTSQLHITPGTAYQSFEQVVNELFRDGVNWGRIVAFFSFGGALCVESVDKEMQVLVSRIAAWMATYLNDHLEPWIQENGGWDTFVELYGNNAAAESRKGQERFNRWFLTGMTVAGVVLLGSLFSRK", "assay": "inhibitors of human Bcl-xL, primary screen, biochemical, fluorescence polarization, HTS (AID 2129);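 note: 0% = DMSO wells and 100% = unlabeled Bim-BH3 peptide competitor; inhibitors lower millipolarization by displacing the labeled peptide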", "settings": "GST-Bcl-xL / FITC-Bim BH3 peptide fluorescence polarization; at 10.9 µM; hits give high values", "values": [{"smiles": "COc1cccc(N2C(=O)NC(=O)/C(=C\\c3cn(C)c4ccccc34)C2=O)c1", "inhibition": "36.2% (active)"}, {"smiles": "N#CC1=C(N)Oc2c(c(=O)oc3ccccc23)C1c1ccccc1OC(=O)c1cccs1", "note": "(stereo not given)", "inhibition": "3.02%"}, {"smiles": "Cc1cc(/C=C2/C(=O)NC(=O)N(Cc3ccco3)C2=O)c(C)n1-c1ccc(C(=O)O)cc1", "inhibition": "-1.1%"}, {"smiles": "COc1ccc(N2C(=O)/C(=C/c3ccco3)C(=O)NC2=S)cc1", "inhibition": "32.5% (active)"}, {"smiles": "Cc1ccccc1N1C(=O)NC(=O)/C(=C\\c2cc(C)n(C)c2C)C1=O", "inhibition": "2.98%"}, {"smiles": "O=c1c2ccccc2nc(/C=C/c2ccc(F)cc2)n1-c1ccccc1O", "inhibition": "0.24%"}, {"smiles": "NCCc1c[nH]c2ccc(O)cc12", "inhibition": "4.75%"}, {"smiles": "CCNc1nc2[nH]c(=O)c3c(c2s1)OC(N)=C(C#N)C3c1cccs1", "note": "(stereo not given)", "inhibition": "30.4% (active)"}, {"smiles": "CC(=NC1CCN(Cc2ccccc2)CC1)c1c(O)n(C)c(=O)n(C)c1=O", "inhibition": "14.7%"}, {"smiles": "O=C1NC(=O)N(c2ccccc2)C(=O)/C1=C/c1ccc([N+](=O)[O-])s1", "inhibition": "26.3%"}, {"smiles": "Cc1ccc(-n2c(O)c(C=NCC3CCCO3)c(=O)[nH]c2=O)c(C)c1", "note": "(stereo not given)", "inhibition": "-2.2%"}, {"smiles": "Cc1ccc2c(c1)C1CN(C)CCC1N2C(=O)Cn1nnc(-c2ccccc2F)n1", "note": "(stereo not given)", "inhibition": "4.75%"}, {"smiles": "Cc1ccc(N(C)C(=O)Oc2cccc3ccc(C)nc23)cc1", "inhibition": "0.48%"}, {"smiles": "COc1ccc(CN2C(=O)NC(=O)/C(=C\\c3ccc(OC)c(OC)c3OC)C2=O)cc1", "inhibition": "-7.16%"}, {"smiles": "Cc1cccc(NC(=O)OC2CN3CCC2CC3)c1", "note": "(stereo not given)", "inhibition": "-2.32%"}]}]}
